Several values for one entry are separate records, joined by “and”; a condition that tells them apart may be missing. Equal entries are not always repeated. The panel holds about 79,000 compounds, 15% with a hit somewhere; the sample as a whole holds those more often. A number with no mark means an inactive call. Activity calls are given as the source filed them. Rule as the data show it: active = growth inhibition above about 70%; inactive = the rest.
Experiment: NCI Yeast Anticancer Drug Screen. Data for the bub3 strain (AID 167)
Settings: S. cerevisiae bub3 mutant strain, at 50.0 µM, active compounds read high
Summary of the method: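 Whole-cell yeast assay. The mutant strain was incubated with compounds, and growth inhibition was determined by comparison with vehicle-treated cells.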

SMILES	growth inhibition
NC(=O)/C=C/C(=O)O	11%
O=C(O)c1cc(I)cc(I)c1I	1.25%
CC(C)(C)NC(=O)C(Cl)Cl	5.15%
O.O.O=Cc1ccccc1O.O=Cc1ccccc1O.[Co]	92.5% (active)
CC(Cc1ccc(O)cc1)NCC(O)c1ccc(O)c(O)c1 (stereo not given)	-7.45%
CC1([N+](=O)[O-])COP(=O)(NCC2CCCO2)OC1 (stereo not given)	0.35%
O=[As](O)(O)c1cc(F)ccc1F	-8%
O=C(O)COc1ccc(Cl)cc1Cl (tested in a mixture with another compound)	-9.5%
NC(CSC(c1ccccc1)c1ccccc1)C(=O)O (stereo not given)	13.4%
Cc1cccc(C)c1[S][Pb][S]c1c(C)cccc1C	-2.05%
O=C(CF)NCCCl	9.65%
O=C(Nc1ccc(Cl)cc1C(=O)c1ccccc1)c1ccc(Cl)cc1	25.9%
CN1CN(c2ccccc2)C2(CCN(CC(C)(c3ccc(F)cc3)C3OCCCO3)CC2)C1=O (stereo not given)	-27.1%
CCOC(CNC(=O)c1ccc(S(=O)(=O)F)cc1)OCC	42.8%
CCN(CC)CC(=O)c1ccccc1	3.15%
CCC[CH2][Sn]([CH2]CCC)([CH2]CCC)[CH2]CC(=O)OC	99% (active)
CCC(=O)C1(c2ccccc2)CCN(C)CC1	-12.9%
Cc1nnnn1C	-19.1%
O=[As](O)(O)c1cc(N=Nc2ccc(-c3ccc(N=Nc4cc([As](=O)(O)O)c(O)cc4O)cc3)cc2)c(O)cc1O	-4.2%
N#C[C@H](OC1OC(COC2OC(CO)C(O)C(O)C2O)C(O)C(O)C1O)c1ccccc1 (stereo not given in full)	-29.1%

SMILES	growth inhibition
CCCCCCN1C(C)C1C(C)C (stereo not given)	-4.15%
CCCCCOP(=O)(OCCCCC)C(=O)Nc1ccc([N+](=O)[O-])cc1	-1.8%
Cc1nnc2cc3ccccc3cn12	21.9%
C[N+](C)(C)CC1CCC(C[N+](C)(C)C)C1=NO (stereo not given)	9.75%
C[C@H]1CC(=O)C[C@@H]2CC[C@@H]3[C@H](CC[C@]4(C)C(OC(=O)c5cccc6c(=O)c7ccccc7[nH]c56)CC[C@@H]34)[C@]21C (stereo not given in full)	5.2%
C=C(C)C1(CC)C(=O)NC(=O)N(C)C1=O (stereo not given)	3.65% and 1.5%
O=c1oc2ccccc2c(O)c1C(c1cnc2ccccc2c1)c1c(O)c2ccccc2oc1=O	-5.7%
CNC(C)(C)Cc1ccc(Cl)cc1	4.6%
O=P(OCCCCl)(OCCCCl)C(Cl)(Cl)Cl	13.7%
OC1(CN2CCCCC2)N=C(c2ccccc2)c2ccsc2-n2cccc21 (stereo not given)	-11.5%
O=c1[nH]c2ccccc2c(=O)n1-c1ccccc1	-2%
CCCCCCCCCCCOP(=O)(OCC)OCC	99.7% (active)
Cc1ccc(NC(=O)C(Cl)(Cl)Cl)cc1Cl	25.2%
NC(Cc1ccc(Cl)cc1)P(=O)(O)O (stereo not given)	-12.1%
c1ccc(-c2sc3cccc[n+]3c2-c2ccccc2)cc1	13.4%
CC(=O)Oc1ccc([As](=O)(O)O)cc1	10.4%
CO[C](=[W])c1ccccc1.[C-]#[O+].[C-]#[O+].[C-]#[O+].[C-]#[O+].[C-]#[O+]	1.05%
CC(C)c1cccc(OC(=O)N(C)C=O)c1	-21.4%
Cc1cnc2ncn(Cc3c[nH]c(=O)[nH]c3=O)c(=O)c2c1	-18.4%
CCCCC(Br)C(=O)OCC (stereo not given)	10.9%
